Assay results taken from PubChem BioAssay (NCI).
This is part of a sample that, as a whole, favours compounds with a hit. Of some 79,000 tested, about 15% had one in any assay. A number with no mark means an inactive call. Rule as the data show it: active = growth inhibition above about 70%; inactive = the rest. Where a SMILES comes first, the peptide text is derived from it. Bridges are numbered along the chain shown (N, C = ends). [ ]: non-standard residue; d: D form. The star is where a group is joined. ξ: configuration not given here. PhAc = O=C(Cc1ccccc1)*; ξP = O=C(O)C1CCCN1

Experiment: NCI Yeast Anticancer Drug Screen. Data for the rad50 strain (AID 155);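 also: 0% = growth of vehicle-only cultures of the same strain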
Details: S. cerevisiae rad50 strain growth inhibition; at 50.0 µM; stronger effect = higher value
How it was run: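 A DNA repair-deficient yeast mutant serves as the test organism; compound-induced growth inhibition is calculated against vehicle-treated cells.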

Compound	growth inhibition
CCOC(=O)CC(=O)C(=O)NNC1=NCCN1	7.15%
NCCc1c(-c2cccnc2)[nH]c2ccccc12	-14.5%
CCCCCCCCCCCCCCCCOc1ccc(-c2cc(=O)n(C)n2C)cc1	6%
COc1ccc(N2C(=O)/C(=C/c3ccc(N(CCC#N)CCC#N)cc3C)N=C2c2cc([N+](=O)[O-])ccc2Cl)cc1	-13.2%
CSCNC(=S)Nc1ccc(Cl)c(Cl)c1	59.2%
COc1cc(C(=O)CC(=O)Cc2ccc3ccccc3n2)cc(OC)c1OC	2.75%
C[N+](C)(C)CC(=O)N/N=C(\C(=O)NC1=C(Cl)C(=O)c2ccccc2C1=O)C(C#N)c1csc(-c2ccc([N+](=O)[O-])cc2)n1 (centres undefined)	14.8%
O=[N+]([O-])c1cccc(-c2csc(NNC3=NC/C(=C/c4ccc5c(c4)OCO5)S3)n2)c1	33.5%
O=C(Cc1ccccc1)N[C@@H]1COC(=O)C2CCCN2C(=O)[C@@H]2CCCN2C1=O (some centres undefined) (PhAc-[dS]-Pro-[ξP]; ester 1-C)	-11.6%
COc1ccc(C(=O)C(O)c2ccc(OC)cc2)cc1 (centres undefined)	8.15%
Cc1ncc([N+](=O)[O-])n1CCNC(=O)CCCCCn1ccnc1[N+](=O)[O-]	3.1%
OC1c2ccccc2-c2ccc(NCc3ccc4c(c3)OCO4)cc21 (centres undefined)	48.8%
Cc1cccc(/C=C/c2csnn2)n1	-25.1%
O=[N+]([O-])c1ccc(N/N=C/C2CCCCCC2)c([N+](=O)[O-])c1	11.4%
